Results taken from PubChem BioAssay (NCATS).
Inconclusive results are not listed. Active and inactive are the calls of the source. The call rests on the fitted dose curve; tested in HEK293 reporter line.

test: qHTS for Inhibitors of the Functional Ribonucleoprotein Complex (vRNP) of Lassa (LASV) Arenavirus: LASV Primary Screen - GLuc reporter signal (AID 1347082); details: LASV minigenome vRNP, Gaussia luciferase reporter; series mostly up to 57.5 µM; activity change, negative = inhibition: at the top concentration; further: nearly all actives have a fitted effect of over 60% in size
On the % scale 0 is the no-effect control and ±100 the full control effect.

Row | SMILES | activity change, negative = inhibition | Potency
1 | Nc1ccc(C(=O)O)cc1 | 2.48% (inactive) | –
2 | O=C1c2c(O)cccc2Cc2cccc(O)c21 | 2.7% (inactive) | –
3 | CC(=O)c1ccc(S(=O)(=O)NC(=O)NC2CCCCC2)cc1 | – | inactive
4 | CC(C)[N+](C)(C)CC(O)COc1cccc2ccccc12 (stereo unspecified) | 0.329% (inactive) | –
5 | Nc1ccc(C(=O)OCC(O)CO)cc1 (stereo unspecified) | 2.06% (inactive) | –
6 | COc1ccnc(CS(=O)c2nc3ccc(OC(F)F)cc3[nH]2)c1OC (stereo unspecified) | – | inactive
7 | CC(=O)N(CC(O)CO)c1c(I)c(C(=O)NCC(O)CO)c(I)c(C(=O)NCC(O)CO)c1I (stereo unspecified) | 6.57% (inactive) | –
8 | Cc1ccc(S(=O)(=O)NC(=O)NC2CCCCC2)cc1 | 3.14% (inactive) | –
9 | Cc1ccc(C(=O)C(=O)O)cc1C | 0.697% (inactive) | –
10 | CC(=O)c1ccc(OCC(=O)N2CCCCC2)cc1 | -0.917% (inactive) | –
11 | CCCC(=O)O[C@]1(C(=O)COC(=O)CC)CC[C@H]2[C@@H]3CCC4=CC(=O)CC[C@]4(C)[C@H]3[C@@H](O)C[C@@]21C | -32.6% [at 24.7 µM] (inactive) | –
12 | COCCc1ccccn1 | 0.803% (inactive) | –
13 | CCOC(=O)C1=C[C@@H](OC(CC)CC)[C@H](NC(C)=O)[C@@H](N)C1 | 12.8% (inactive) | –
14 | Cc1ccccc1OCC(O)CO (stereo unspecified) | 6.8% (inactive) | –
15 | O=C(O)Cc1cn(-c2ccccc2)nc1-c1ccc(Cl)cc1 | 4.79% (inactive) | –
16 | COC(=O)C1=C(C)NC(C)=C(C(=O)OCC(C)=O)C1c1ccccc1[N+](=O)[O-] (stereo unspecified) | -25.1% (inactive) | –
17 | Nc1ccc(C(=O)O)c(O)c1 | -9.6% (inactive) | –
18 | CC(CCc1ccc2c(c1)OCO2)NN (stereo unspecified) | 1.29% (inactive) | –
19 | O=C(O)[C@H](O)c1ccccc1 | -10.5% (inactive) | –
20 | CCN(CC)CCNC(=O)c1cc(S(C)(=O)=O)ccc1OC | – | inactive
21 | CCOCCn1c(C2CCN(CCc3ccc(C(C)(C)C(=O)O)cc3)CC2)nc2ccccc21 | -11.1% (inactive) | –
